Test results from ChEMBL document CHEMBL1961873, “Compounds: GSK PKIS; Assays: Nanosyn kinase panel” (2012).

Legend:
[1] = target: Tyrosine-protein kinase CSK (Homo sapiens) (UniProt P41240); conditions: at 1 µM;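 further: each value is an averaged inhibition reading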
[2] = target: T1, Discoidin domain-containing receptor 2 (Homo sapiens) (UniProt Q16832); conditions: at 0.1 µM
T1 sequence (whole entry): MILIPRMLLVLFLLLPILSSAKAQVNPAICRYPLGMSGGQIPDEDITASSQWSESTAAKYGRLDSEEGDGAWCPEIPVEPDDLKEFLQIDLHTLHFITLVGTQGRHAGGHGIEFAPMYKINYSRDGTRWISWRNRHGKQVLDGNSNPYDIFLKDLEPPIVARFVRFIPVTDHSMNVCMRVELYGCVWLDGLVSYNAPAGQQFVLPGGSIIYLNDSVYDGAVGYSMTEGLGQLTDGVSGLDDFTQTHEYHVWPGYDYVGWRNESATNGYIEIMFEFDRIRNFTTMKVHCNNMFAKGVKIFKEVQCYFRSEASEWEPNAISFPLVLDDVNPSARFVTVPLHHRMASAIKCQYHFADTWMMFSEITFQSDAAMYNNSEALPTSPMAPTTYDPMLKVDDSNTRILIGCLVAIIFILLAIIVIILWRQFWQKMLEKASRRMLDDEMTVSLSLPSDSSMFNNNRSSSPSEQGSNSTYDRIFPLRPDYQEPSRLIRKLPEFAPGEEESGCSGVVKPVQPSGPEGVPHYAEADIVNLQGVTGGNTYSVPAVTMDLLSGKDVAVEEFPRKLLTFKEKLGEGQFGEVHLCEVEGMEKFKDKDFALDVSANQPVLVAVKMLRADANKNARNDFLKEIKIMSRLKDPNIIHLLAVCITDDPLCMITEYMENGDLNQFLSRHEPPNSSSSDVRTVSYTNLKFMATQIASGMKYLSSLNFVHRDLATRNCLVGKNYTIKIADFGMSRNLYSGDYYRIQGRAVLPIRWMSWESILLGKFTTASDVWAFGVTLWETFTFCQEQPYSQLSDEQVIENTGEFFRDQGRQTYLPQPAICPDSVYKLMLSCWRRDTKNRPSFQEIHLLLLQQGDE

[3] = target: T1, Discoidin domain-containing receptor 2 (Homo sapiens); conditions: at 1 µM
[4] = target: Epidermal growth factor receptor (Homo sapiens) (UniProt P00533); conditions: at 0.1 µM
[5] = target: Epidermal growth factor receptor (Homo sapiens) (UniProt P00533); conditions: at 1 µM
[6] = test system: Epidermal growth factor receptor (Homo sapiens), P00533 [L858R]; conditions: at 0.1 µM
[7] = test system: Epidermal growth factor receptor (Homo sapiens), P00533 [L858R]; conditions: at 1 µM
[8] = test system: Epidermal growth factor receptor (Homo sapiens), P00533 [L861Q]; conditions: at 0.1 µM
[9] = test system: Epidermal growth factor receptor (Homo sapiens), P00533 [L861Q]; conditions: at 1 µM
[10] = test system: Epidermal growth factor receptor (Homo sapiens), P00533 [T790M]; conditions: at 0.1 µM
[11] = test system: Epidermal growth factor receptor (Homo sapiens), P00533 [T790M]; conditions: at 1 µM
[12] = test system: Epidermal growth factor receptor (Homo sapiens), P00533 [L858R,T790M]; conditions: at 0.1 µM
[13] = test system: Epidermal growth factor receptor (Homo sapiens), P00533 [L858R,T790M]; conditions: at 1 µM
[14] = target: Ephrin type-A receptor 2 (Homo sapiens) (UniProt P29317); conditions: at 0.1 µM
[15] = target: Ephrin type-A receptor 2 (Homo sapiens) (UniProt P29317); conditions: at 1 µM
[16] = target: T2, Ephrin type-A receptor 3 (Homo sapiens) (UniProt P29320); conditions: at 0.1 µM
T2 sequence (whole entry): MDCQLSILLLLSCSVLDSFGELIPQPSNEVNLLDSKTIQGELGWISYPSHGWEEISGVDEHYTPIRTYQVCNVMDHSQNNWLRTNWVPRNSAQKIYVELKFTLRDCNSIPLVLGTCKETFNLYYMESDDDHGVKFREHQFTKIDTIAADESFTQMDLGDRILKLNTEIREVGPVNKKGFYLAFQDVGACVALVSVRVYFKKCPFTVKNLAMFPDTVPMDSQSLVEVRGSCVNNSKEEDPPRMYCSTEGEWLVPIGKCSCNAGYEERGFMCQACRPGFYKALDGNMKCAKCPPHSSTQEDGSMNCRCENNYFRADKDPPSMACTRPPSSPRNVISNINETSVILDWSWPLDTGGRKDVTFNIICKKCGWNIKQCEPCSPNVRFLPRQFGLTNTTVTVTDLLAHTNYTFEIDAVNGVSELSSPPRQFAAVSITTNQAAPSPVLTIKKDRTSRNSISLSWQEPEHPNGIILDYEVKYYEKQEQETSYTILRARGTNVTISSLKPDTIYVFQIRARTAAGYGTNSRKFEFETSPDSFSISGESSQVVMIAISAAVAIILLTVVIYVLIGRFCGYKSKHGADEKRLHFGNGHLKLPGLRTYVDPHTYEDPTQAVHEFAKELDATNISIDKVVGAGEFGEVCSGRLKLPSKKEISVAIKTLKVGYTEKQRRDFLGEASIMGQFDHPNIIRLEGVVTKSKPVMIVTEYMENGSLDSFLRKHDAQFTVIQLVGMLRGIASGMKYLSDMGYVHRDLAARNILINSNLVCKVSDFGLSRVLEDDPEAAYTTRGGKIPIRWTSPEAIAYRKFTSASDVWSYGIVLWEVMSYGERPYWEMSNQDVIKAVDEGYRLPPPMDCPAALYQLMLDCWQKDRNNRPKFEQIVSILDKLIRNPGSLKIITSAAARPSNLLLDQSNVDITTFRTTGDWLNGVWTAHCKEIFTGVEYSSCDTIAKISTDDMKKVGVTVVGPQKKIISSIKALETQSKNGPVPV

[17] = target: T2, Ephrin type-A receptor 3 (Homo sapiens); conditions: at 1 µM
[18] = target: Ephrin type-A receptor 4 (Homo sapiens) (UniProt P54764); conditions: at 0.1 µM
[19] = target: Ephrin type-A receptor 4 (Homo sapiens) (UniProt P54764); conditions: at 1 µM
[20] = target: T3, Ephrin type-B receptor 2 (Homo sapiens) (UniProt P29323); conditions: at 0.1 µM;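 further: reported as mean inhibition of EPHB2, from the GSK PKIS dataset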
T3 sequence (whole entry): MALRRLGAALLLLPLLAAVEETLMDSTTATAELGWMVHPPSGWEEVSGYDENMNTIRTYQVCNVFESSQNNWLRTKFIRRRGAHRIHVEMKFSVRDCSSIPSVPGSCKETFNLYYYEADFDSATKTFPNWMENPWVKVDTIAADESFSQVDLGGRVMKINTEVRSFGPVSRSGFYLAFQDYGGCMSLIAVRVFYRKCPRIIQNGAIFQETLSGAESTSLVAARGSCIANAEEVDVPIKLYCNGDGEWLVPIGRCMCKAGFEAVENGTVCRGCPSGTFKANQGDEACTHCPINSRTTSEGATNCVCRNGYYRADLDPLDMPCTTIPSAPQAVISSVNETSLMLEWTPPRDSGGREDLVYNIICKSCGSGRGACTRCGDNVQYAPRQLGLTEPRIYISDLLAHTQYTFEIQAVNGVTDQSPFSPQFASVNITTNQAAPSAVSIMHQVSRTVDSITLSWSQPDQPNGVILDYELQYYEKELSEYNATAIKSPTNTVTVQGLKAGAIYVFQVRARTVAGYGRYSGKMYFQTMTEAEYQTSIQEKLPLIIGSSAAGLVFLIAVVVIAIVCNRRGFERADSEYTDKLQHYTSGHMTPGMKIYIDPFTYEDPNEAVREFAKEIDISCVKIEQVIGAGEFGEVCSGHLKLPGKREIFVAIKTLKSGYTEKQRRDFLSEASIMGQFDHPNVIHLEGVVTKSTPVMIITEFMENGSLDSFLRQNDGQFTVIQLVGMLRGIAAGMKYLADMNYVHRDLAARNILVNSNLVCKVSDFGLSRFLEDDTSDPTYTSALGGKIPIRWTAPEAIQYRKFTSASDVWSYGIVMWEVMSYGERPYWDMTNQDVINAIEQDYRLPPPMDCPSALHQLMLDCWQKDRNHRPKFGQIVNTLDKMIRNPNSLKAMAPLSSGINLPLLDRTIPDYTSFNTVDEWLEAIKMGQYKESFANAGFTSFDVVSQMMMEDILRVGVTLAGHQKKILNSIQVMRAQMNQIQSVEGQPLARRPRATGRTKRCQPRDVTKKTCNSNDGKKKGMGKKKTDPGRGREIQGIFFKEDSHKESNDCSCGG

Chain of Epidermal growth factor receptor (Homo sapiens), P00533 [L858R,T790M] (P00533 whole entry T790M/L858R, looked up): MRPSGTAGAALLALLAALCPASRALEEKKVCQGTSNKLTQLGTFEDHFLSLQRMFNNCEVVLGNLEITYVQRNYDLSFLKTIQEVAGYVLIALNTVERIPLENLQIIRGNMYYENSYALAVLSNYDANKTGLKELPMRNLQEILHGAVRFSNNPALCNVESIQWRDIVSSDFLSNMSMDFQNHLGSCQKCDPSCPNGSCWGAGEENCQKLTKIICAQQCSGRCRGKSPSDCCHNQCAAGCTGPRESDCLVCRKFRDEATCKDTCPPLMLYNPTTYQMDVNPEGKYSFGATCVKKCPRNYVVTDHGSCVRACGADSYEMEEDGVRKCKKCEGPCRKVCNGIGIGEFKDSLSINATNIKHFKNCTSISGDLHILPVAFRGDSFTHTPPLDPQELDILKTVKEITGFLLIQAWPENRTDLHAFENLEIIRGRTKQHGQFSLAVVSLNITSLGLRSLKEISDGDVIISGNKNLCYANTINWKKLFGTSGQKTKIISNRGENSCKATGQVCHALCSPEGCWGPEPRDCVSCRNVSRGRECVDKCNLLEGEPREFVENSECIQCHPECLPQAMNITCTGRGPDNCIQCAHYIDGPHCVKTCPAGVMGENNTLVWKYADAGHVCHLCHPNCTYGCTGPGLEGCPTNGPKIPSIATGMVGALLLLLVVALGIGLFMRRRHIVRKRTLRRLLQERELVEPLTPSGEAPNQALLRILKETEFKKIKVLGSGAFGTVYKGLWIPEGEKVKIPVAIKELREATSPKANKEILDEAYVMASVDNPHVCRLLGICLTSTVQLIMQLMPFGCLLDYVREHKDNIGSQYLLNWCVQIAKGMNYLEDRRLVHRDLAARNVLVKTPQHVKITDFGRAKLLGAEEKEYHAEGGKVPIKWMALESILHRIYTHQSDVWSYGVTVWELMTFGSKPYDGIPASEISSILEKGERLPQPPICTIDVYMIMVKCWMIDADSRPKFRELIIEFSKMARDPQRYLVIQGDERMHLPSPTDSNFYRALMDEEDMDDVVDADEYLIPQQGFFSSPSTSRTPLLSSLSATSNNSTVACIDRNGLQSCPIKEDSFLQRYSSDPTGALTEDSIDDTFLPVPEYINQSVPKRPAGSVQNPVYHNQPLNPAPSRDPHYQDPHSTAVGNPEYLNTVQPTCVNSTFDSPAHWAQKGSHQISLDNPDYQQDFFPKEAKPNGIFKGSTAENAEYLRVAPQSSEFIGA
Chain of Epidermal growth factor receptor (Homo sapiens) (P00533 whole entry): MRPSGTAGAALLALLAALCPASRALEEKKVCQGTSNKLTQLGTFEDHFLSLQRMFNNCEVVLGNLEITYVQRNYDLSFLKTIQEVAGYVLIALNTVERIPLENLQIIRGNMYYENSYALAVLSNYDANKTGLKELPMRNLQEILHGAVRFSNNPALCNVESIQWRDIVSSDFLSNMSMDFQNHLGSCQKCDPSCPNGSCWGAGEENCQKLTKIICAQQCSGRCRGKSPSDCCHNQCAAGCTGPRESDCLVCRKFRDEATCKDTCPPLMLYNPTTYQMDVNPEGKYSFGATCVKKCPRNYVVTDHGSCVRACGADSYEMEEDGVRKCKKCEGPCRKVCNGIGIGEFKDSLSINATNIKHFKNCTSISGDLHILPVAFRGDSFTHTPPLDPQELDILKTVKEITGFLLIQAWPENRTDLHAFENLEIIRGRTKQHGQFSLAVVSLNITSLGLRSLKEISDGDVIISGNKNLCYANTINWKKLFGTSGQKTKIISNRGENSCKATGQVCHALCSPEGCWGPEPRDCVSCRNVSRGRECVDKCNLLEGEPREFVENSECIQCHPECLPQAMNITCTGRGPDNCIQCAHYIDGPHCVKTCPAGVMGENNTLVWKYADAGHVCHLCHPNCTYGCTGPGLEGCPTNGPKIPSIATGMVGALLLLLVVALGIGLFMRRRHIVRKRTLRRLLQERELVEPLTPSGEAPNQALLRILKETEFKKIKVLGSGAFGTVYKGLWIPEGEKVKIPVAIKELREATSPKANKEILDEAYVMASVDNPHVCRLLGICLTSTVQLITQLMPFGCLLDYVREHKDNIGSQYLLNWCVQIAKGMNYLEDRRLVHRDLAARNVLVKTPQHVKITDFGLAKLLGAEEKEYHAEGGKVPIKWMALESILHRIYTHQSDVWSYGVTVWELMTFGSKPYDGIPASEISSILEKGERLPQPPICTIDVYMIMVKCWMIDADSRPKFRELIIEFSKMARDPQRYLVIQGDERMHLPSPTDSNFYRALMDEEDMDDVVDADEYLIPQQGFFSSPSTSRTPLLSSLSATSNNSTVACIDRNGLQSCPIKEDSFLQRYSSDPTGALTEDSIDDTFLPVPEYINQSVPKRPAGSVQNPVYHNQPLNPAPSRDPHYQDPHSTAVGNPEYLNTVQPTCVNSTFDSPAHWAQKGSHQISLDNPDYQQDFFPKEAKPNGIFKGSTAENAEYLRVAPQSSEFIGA
Chain of Ephrin type-A receptor 4 (Homo sapiens) (P54764 whole entry): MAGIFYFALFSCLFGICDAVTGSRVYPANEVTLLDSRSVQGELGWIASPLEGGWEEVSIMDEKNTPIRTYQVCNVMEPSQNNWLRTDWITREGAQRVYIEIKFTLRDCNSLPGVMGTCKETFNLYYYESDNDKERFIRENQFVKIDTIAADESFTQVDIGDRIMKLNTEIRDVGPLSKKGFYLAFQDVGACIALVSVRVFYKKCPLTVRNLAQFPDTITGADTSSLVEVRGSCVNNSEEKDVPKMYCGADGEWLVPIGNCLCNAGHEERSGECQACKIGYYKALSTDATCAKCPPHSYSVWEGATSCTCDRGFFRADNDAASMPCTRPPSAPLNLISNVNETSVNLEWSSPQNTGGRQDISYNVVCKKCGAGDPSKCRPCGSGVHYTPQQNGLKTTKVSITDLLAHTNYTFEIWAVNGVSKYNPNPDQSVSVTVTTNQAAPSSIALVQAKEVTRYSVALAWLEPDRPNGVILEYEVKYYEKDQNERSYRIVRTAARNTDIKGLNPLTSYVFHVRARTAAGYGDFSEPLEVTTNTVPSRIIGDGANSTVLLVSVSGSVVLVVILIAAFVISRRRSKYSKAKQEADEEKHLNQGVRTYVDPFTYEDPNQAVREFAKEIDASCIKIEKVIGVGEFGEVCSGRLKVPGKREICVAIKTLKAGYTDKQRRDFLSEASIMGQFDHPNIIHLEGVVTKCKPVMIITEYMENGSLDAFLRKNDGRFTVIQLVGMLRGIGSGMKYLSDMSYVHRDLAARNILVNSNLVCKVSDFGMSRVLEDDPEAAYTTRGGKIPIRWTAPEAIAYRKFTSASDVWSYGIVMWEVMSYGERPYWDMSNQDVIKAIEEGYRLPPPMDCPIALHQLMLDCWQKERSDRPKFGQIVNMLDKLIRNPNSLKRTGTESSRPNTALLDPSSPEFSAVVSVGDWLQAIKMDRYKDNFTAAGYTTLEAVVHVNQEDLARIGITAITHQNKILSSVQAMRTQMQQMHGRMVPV
Chain of Tyrosine-protein kinase CSK (Homo sapiens) (P41240 2-450 limits assumed): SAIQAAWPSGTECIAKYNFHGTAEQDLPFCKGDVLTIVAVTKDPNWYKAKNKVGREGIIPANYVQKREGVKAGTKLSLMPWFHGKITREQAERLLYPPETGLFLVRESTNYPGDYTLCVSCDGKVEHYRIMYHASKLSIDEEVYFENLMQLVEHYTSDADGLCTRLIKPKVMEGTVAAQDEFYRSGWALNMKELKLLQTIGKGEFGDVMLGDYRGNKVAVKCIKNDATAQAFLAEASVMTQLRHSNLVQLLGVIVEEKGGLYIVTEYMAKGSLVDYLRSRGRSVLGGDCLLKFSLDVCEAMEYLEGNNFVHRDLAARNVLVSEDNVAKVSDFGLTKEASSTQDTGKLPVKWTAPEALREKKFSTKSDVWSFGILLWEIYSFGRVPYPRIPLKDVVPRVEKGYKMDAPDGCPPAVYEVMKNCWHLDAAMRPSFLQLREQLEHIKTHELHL
Chain of Epidermal growth factor receptor (Homo sapiens), P00533 [L861Q] (P00533 whole entry L861Q): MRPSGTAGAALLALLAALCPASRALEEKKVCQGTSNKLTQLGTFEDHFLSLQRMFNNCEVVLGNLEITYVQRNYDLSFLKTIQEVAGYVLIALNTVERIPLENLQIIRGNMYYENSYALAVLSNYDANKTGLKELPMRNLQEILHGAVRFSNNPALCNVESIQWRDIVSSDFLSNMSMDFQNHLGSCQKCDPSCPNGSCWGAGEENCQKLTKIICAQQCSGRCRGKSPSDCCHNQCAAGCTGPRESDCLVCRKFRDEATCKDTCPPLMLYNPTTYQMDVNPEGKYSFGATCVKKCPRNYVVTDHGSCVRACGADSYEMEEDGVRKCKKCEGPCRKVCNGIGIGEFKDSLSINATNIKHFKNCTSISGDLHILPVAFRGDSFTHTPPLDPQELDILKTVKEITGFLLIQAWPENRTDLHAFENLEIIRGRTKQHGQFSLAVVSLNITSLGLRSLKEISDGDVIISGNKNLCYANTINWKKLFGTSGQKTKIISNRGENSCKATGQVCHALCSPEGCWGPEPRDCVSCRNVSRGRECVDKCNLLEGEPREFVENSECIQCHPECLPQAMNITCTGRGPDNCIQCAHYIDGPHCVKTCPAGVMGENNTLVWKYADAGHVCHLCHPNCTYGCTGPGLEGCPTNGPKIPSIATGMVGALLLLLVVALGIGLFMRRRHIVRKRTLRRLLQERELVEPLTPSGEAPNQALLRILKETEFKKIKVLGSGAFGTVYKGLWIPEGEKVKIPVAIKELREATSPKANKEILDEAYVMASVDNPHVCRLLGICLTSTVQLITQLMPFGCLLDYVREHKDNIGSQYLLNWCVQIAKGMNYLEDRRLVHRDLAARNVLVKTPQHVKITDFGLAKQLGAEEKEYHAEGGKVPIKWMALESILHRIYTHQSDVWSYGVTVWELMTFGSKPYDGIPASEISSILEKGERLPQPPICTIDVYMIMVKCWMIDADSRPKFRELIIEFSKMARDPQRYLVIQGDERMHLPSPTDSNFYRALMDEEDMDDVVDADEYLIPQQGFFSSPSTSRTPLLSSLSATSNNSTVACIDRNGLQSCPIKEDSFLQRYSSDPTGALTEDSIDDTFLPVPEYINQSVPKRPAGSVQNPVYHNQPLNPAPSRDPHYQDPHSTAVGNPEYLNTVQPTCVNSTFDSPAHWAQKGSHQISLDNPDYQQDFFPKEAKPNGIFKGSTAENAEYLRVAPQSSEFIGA

Structure (SMILES) | inhibition [1] | inhibition [2] | inhibition [3] | inhibition [4] | inhibition [5] | inhibition [6] | inhibition [7] | inhibition [8] | inhibition [9] | inhibition [10] | inhibition [11] | inhibition [12] | inhibition [13] | inhibition [14] | inhibition [15] | inhibition [16] | inhibition [17] | inhibition [18] | inhibition [19] | inhibition [20]
CN1CCN(C(=O)c2ccc(NC(=O)Nc3ccc(N(C)c4ccnc(Nc5ccc(CS(C)(=O)=O)cc5)n4)cc3)cc2)CC1 | 12.6% | 66% | 85% | 4.52% | 7% | -3.46% | 2.15% | 1.12% | 4.44% | -0.46% | 1.47% | -1.16% | 2.86% | 0.47% | 5.09% | 0.72% | 4.49% | 5.53% | 22.9% | 8.44%
Nc1ccc(C#Cc2cncnc2Nc2ccc(OCc3cccc(F)c3)c(Cl)c2)cc1 | 4.88% | 1.32% | 0.65% | 45.5% | 82.8% | 5.98% | 35.2% | 23.1% | 37.2% | 2.51% | 2.68% | -0.93% | 0.42% | 0.44% | 0.03% | 3.68% | 3.02% | 6.49% | 8.04% | 1.34%
COc1cc(/C=N/Nc2ncnc3c2cnn3C(C)C)ccc1O | -1.57% | -0.03% | -1.45% | 6.39% | 9.9% | 3.23% | 12.2% | 2.56% | 3.26% | 0.17% | 0.47% | -0.23% | 2.31% | 1.56% | 21.1% | 3.55% | 7.89% | 7.43% | 32.9% | 5.57%
NC(=O)c1sc(-n2cnc3ccccc32)cc1OCc1ccccc1Br | 2.18% | 1.76% | 1.6% | 1.88% | 0.93% | -0.06% | 5% | 1.71% | 2.89% | 1.26% | 1.85% | 2.85% | 1.45% | 0.63% | 0.39% | 1.18% | 3.38% | 6.29% | 9.89% | 5.64%
COc1cccc(-n2nc(C)c3c(N/N=C(\C)c4ccncc4)ncnc32)c1 | 0.42% | 0.8% | 0.38% | 1.03% | 2.43% | -0.3% | 1.45% | -0.04% | 0.7% | -1.78% | -1.56% | -0.53% | -1.32% | -1.68% | -1.94% | -0.57% | 2.37% | 3.69% | 6.36% | 2.52%
COc1cc2ncnc(Nc3ccc4c(cnn4Cc4ccccc4)c3)c2cc1OC | 58.2% | 1.74% | 1.78% | 87.2% | 84.7% | 72.5% | 94.4% | 55.8% | 84.8% | 8.65% | 36.2% | 1.03% | 3.09% | -2.8% | -2.26% | 1.64% | 2.12% | 4.83% | 6.82% | 4.85%
Cc1cc(O)cc(C)c1/C=C/c1cncc(C(=O)N(C)C)c1 | 7.46% | 4% | 6.51% | 3.09% | 6.63% | 2.7% | 3.1% | 3.53% | 2.99% | 1.24% | 0.44% | -0.03% | -0.26% | 2.13% | 4.81% | 6.48% | 8.52% | 8.99% | 18.6% | 9.34%
